Compound activity deposited in PubChem by National Center for Advancing Translational Sciences (NCATS).
D3 antag – antagonists of human D3 dopamine receptor; max response, negative = inhibition, %; P35462; 360,000 compounds, 2.5% hits; D3R cells, DiscoveRx beta-arrestin luminescence, antagonist mode; active compounds read low; in the data active = max response below about -50%; inconclusive = no clear call, values can overlap the other calls; also: % is scaled to controls: 0 for no effect and ±100 for the full control effect
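Cells plated overnight at 1500 cells/well, then exposed to library compounds with dopamine controls for 90 minutes at 37 degrees C. DiscoveRx reagent added for 30–60 minutes at room temperature; luminescence read, quantitative HTS format.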
D3 ag – activates the human D3 dopamine receptor; P35462; D3R DiscoveRx beta-arrestin cells, luminescence, 90 min; max activation, %; 410,000 compounds, 0.58% hits; in the data active = max activation above about 30%; also: 0% is about no effect
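Agonist mode: compounds and dopamine controls were applied to plated cells for 90 min at 37 degrees C after an overnight attachment at 1500 cells/well. Luminescent read-out followed 30 - 60 minutes at room temperature with DiscoveRx detection reagent.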
TRPML1 agonist – activates the human TRPML1 channel; Q9GZU1; TRPML1-expressing cells, Ca2+ dye fluorescence, FDSS; activation, % (no concentration beside the values); 410,000 compounds, 0.12% hits; in the data active = activation above about 50%; inconclusive = mostly about 30% to 49%; also: 0% is about no effect
Target sequence (Q9GZU1 whole entry, looked up): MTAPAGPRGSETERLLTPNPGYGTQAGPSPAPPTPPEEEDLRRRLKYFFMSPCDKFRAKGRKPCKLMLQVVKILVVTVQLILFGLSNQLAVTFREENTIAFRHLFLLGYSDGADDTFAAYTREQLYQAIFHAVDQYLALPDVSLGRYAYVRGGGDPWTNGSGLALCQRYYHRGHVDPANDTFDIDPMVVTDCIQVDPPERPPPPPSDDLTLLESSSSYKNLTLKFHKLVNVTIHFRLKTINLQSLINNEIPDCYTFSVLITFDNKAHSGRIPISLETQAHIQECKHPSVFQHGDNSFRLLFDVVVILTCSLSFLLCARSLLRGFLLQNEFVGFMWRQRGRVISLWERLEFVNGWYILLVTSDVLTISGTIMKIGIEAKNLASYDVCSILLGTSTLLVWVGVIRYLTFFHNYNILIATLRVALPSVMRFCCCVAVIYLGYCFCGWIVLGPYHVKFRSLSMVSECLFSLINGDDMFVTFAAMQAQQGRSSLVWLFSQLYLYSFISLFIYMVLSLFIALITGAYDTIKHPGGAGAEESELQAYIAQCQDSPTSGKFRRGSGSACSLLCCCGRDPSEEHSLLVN
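Calcium fluorescence on an FDSS kinetic reader gave the read-out. Tet-induced TRPML1-DL cells were plated overnight, dye-loaded (Ca8 with quencher, 45-90 min, room temperature, dark), then read 110 s after compound addition, and again 110 s after 4uM final 54-4 (EC80).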
TRPML1 blocker – human mucolipin-1 channel inhibition | TRPML1-inducible cells, Ca2+ dye fluorescence, FDSS; active compounds read low; inhibition of EC80 agonist-evoked calcium signal | activity change, negative = inhibition, % (no concentration beside the values) | 390,000 compounds, 0.02% hits; in the data active = activity change below about -50%; inconclusive = between about -30% and that limit;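 also: stimulus is agonist 54-4 at its EC80 concentration; % is scaled to controls: 0 for no effect and ±100 for the full control effect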
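TRPML1-DL cells, Tet-induced overnight (~16 h, 37 °C) at 1,500 cells/well, were loaded with Ca8 no-wash dye plus quencher for 45-90 min at room temperature. Compounds were pinned during FDSS kinetic reading; agonist 54-4 at EC80 (4 uM final) then added.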
The depositor's hits bear a star; ? = inconclusive; / = not tested or not shown. An excerpt weighted towards active compounds, which were near 2.9% of everything screened.

SMILES	D3 antag	D3 ag	TRPML1 agonist	TRPML1 blocker
CCCCCCCCCCCCCCCC(C)C1=NCCN1 (configuration not stated)	/	/	-1	/
COc1ccc(/C=N/NC(=O)c2cccc(OC(F)(F)C(F)F)c2)cc1O	-76*	-15	1	-8
Cc1ccc(C2N=C(Nc3nc4ccccc4o3)NC3=C2C(=O)CC(C)(C)C3)cc1 (configuration not stated)	/	/	-1	/
CC(=O)CC1(O)C(=O)N(CN2CCN(c3ccccc3)CC2)c2ccccc21 (configuration not stated)	-58*	-24	0	53
Cc1nn2c(N3CCN(c4ccccn4)CC3)cc(C(C)C)nc2c1-c1ccccc1	-56*	0	2	16
CCCC(C)c1oc(=O)cc(O)c1C (configuration not stated)	-3	60*	0	7
CCOC(=O)C(=CNc1cc(C)nn1-c1ccc(Cl)cc1)C(=O)OCC	2	10	3	24
CCCCCCCCCCCCCCCCCCCCCC(=O)Nc1ccn([C@@H]2O[C@H](CO)[C@@H](O)[C@@H]2O)c(=O)n1	/	-2	/	/
Clc1ccc2c(c1)C(N1CCNCC1)Cc1ccccc1S2 (configuration not stated)	-56*	-26	3	-10
COC(=O)c1ccsc1NC(=O)CS(=O)(=O)c1ccccc1	-102*	-15	1	1
CCOc1ccc(C(=O)Nc2ccc(C(=O)OCc3cc(=O)n4c(C)csc4n3)cc2)cc1	/	2	0	-8
Cc1cc(=O)[nH]c(SCc2nc3ccccc3s2)n1	3	-8	1	14
COc1ccccc1/C=C\C=N\n1c(-c2ccc(Cl)cc2)n[nH]c1=S	-51*	-19	3	8
Cc1ccc(S(=O)(=O)NC(C)(C)CN2CCC(Cc3ccccc3)CC2)cc1	-59*	-19	1	4
O=C(Nc1ccccc1)NC1CCN(Cc2nnnn2C2CCCCC2)CC1	-70*	-3	-1	-17
CN(CCCOc1ccccc1F)Cc1ccccc1	-85*	-31	0	53
CC(C)CNC(=S)NC1CC2CCC(C1)N2Cc1ccccc1 (configuration not stated)	-75*	-28	1	3
Cc1cccc(C)c1NC(=O)c1nc(S(=O)(=O)Cc2ccccc2F)ncc1Cl	/	/	0	/
CCCSc1cc(NCCOC(C)=O)c([N+](=O)[O-])c2nonc12	4	3	1	-2
Cn1c(=O)[nH]c(=O)c2c1nc(N1CCCCCC1)n2CCSc1nc2ccccc2o1	-23	-10	0	3
O=C(NCCCN1CCN(c2cccc(Cl)c2)CC1)c1nc(-c2ccncc2)no1	-64*	3	0	18
CC1(C(=O)NCc2ccc(C(F)(F)F)cc2)CCN1Cc1cc2ccccc2o1 (configuration not stated)	17	1	0	/
CC(=O)N1CCN(C(=O)c2cc3c(s2)CCCC3)CC1	-19	8	-1	-4
CCOC(=O)CN(C(=O)CSc1nnc2c(n1)[nH]c1ccc(OC)cc12)c1ccc(F)cc1	-65*	-7	2	-7
Oc1ccc(Cl)cc1/C=C/c1ccc2cccc(O)c2n1	?	1	-1	-10
SMILES	D3 antag	D3 ag	TRPML1 agonist	TRPML1 blocker
O=C(CCCN1CCN2CCCC2C1)c1ccc(F)cc1 (configuration not stated)	/	-19	/	/
OCCC1CN(Cc2cccc(C(F)(F)F)c2)CCN1Cc1ccccc1 (configuration not stated)	-72*	-13	0	5
O=C(O)CC1S/C(=N/N=C/c2ccc(-c3ccc(Cl)cc3[N+](=O)[O-])o2)NC1=O (configuration not stated)	-77*	-7	-1	-2
NC(=O)NC(Cc1ccccc1)C(=O)N1CCN(S(=O)(=O)c2ccc(Cl)cc2)CC1 (configuration not stated)	-68*	-6	1	0
COc1ccc(OC)c(-c2cc(C(=O)Nc3c(C)nn(Cc4ccccc4Cl)c3C)no2)c1	3	25	2	5
CC(C)NC(=O)Nc1nnc([C@@H]2C[C@H](O)[C@@H](CO)O2)s1	-20	38*	0	/
COc1nccnc1NS(=O)(=O)c1ccc(N=Cc2c(C)[nH]n(-c3ccc(C)c(C)c3)c2=O)cc1	-60*	1	0	3
O=C(C[n+]1cccc(CNC(=O)c2ccc(OC(F)F)cc2)c1)Nc1cccc(C(F)(F)F)c1	-51*	-3	0	-9
S=c1[nH]nc(-c2cc(-c3ccccc3)n[nH]2)n1/N=C/C(Br)=C/c1ccccc1	-67*	-16	0	2
